# Assay outcomes from PubChem BioAssay.
# TROY signal inh: blocks TROY-dependent signaling in reporter cells; 360,000 tested, 0.98% active; inhibition, % at 10 µM; Q293 LMP1-TROYcd NF-kB luciferase reporter, 4 h;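 active = compounds whose plate-normalised and pattern-corrected inhibition of the luciferase reporter signal at the single screening dose is 50% or more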
# HIF-2a inh: blocks HIF-2a reporter activity | 786-0 RCC cells HIF-2a reporter, luciferase luminescence, overnight | inhibition, % at 18.8 µM | 360,000 tested, 0.72% active | AID 624352;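 active = inhibition of the luminescence signal of 40% or more relative to plate controls, in a single-dose primary screen at 18.75 µM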
# KKLEB tox: counter-screen for CF NF-kB inhibitors: cytotoxicity; KKLEB CF airway cells viability, ATPlite luminescence, overnight; hits give low values; cells stimulated with P. aeruginosa culture filtrate; activity change (cytotoxicity), % at 5 µM; 360,000 tested, 0.36% active; AID 602141;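 active = corrected activity change at or below -50% at 5 µM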
# TWEAK Fn14 block: blocks TWEAK-Fn14 interaction in a reporter cell assay; inhibition, % at 10 µM; TWEAK-stimulated Fn14 reporter cells, luciferase luminescence, 8 h; 360,000 tested, 2% active; in the data active = inhibition above about 50%
# Peg3 prom inh: reduces Peg3 promoter-driven luciferase expression in HeLa. 360,000 tested, 1.7% active. HeLa PEG-Prom luciferase reporter, luminescence, overnight. inhibition, % at 20 µM;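 active = inhibition of at least 50% at 20 µM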
# CF NFkB block: cystic fibrosis NF-kB activation inhibition. inhibition, % at 5 µM. KKLEB NF-kB-GFP reporter, PAF-induced, GFP fluorescence overnight. 360,000 tested, 0.86% active;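 active = at least 50% inhibition at 5 µM, scaled per plate between neutral and stimulator controls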;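 also: PAF is a Pseudomonas aeruginosa culture filtrate used as stimulus; plate controls were PAF-stimulated DMSO wells for no effect and unstimulated DMSO wells for full effect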
# Starred values were filed as active, the others as inactive. Only some compounds are listed: those with a hit (about 4% of all), similar ones and a draw of the others.
SMILES,TROY signal inh,HIF-2a inh,KKLEB tox,TWEAK Fn14 block,Peg3 prom inh,CF NFkB block
COc1ccc2nc(NC(=O)C3CCN(S(=O)(=O)c4cccs4)CC3)sc2c1,54*,6,-10,55*,19,20
O=S(=O)(c1cnc(Cl)c(Cl)c1)N1CCCc2ccccc21,-7,22,14,25,52*,-8
CCC(C(=O)NCC1CCCO1)n1nc(C)c2sc3ccccc3c2c1=O (stereo not given),17,6,-2,12,10,10
Nc1cc2c(cc1[N+](=O)[O-])-c1ccccc1C2=NO,43,-135,19,72*,-107,49
O=C(CCC(=O)c1ccc(Br)cc1)Nc1ccc(F)cc1,-18,-7,10,-14,-9,-14
CCOC(=O)c1cnc(-n2nc(C)cc2C)nc1Nc1ccc(O)cc1,51*,14,17,30,24,-9
C[C@@H](N)C(=O)N[C@H]1CCC2C3CC=C4C[C@@H](O)CC[C@]4(C)C3CC[C@@]21C (stereo not given in full),-7,7,1,19,-1,3
Cc1ccc(S(=O)(=O)NCC(=O)OCc2cc(=O)oc3cc(C)ccc23)cc1,2,-14,7,7,-6,-14
C#CCNC(=O)C1=C[C@@H](c2cn(C(C)=O)c3ccccc23)C[C@@H](OCc2ccc(CO)cc2)O1,1,7,14,-18,-13,-19
CCN(CC)c1ccc2c(O)cc(=O)oc2c1,-10,4,10,86*,-12,3
OCCN(CCO)c1cc2c3ccccc3ccc2c2ccccc12,51*,-72,-8,99*,-12,-14
Cc1ccc2c(C)c(C(=O)N(C)C(C)c3ccncn3)oc2c1C (stereo not given),-21,-87,-18,-1,-71,11
CC(C)c1ccc(NC(=S)Nc2ccc3cn[nH]c3c2)cc1,53*,-153,1,-2,-136,25
O=C(OCn1ncc(Br)c(Br)c1=O)c1ccc(F)cc1,83*,93*,-104*,102*,109*,93*
CCN(CC(=O)NCc1cccs1)C(=O)C1CC(=O)N(c2ccc(OC)cc2OC)C1 (stereo not given),-12,-25,-7,-2,-3,2
COc1ccccc1N1CCN(C(=O)COc2cc(C)cc3oc(=O)cc(C)c23)CC1,4,10,-7,-11,34,-17
COC(=O)c1sccc1NC(=O)c1c(F)c(F)c(F)c(F)c1F,8,37,2,-13,67*,-14
COC(=O)C(C(C)=O)C1=C/C(=N\S(=O)(=O)c2ccc(C)cc2)c2ccccc2C1=O (stereo not given),0,5,6,17,20,4
CCCN(C)C[C@@H]1OCCCC[C@@H](C)Oc2ccc(NS(=O)(=O)c3ccc(OC)cc3)cc2C(=O)N([C@H](C)CO)C[C@@H]1C,6,6,2,2,1,-28
C[C@]12CCC(O)CC1=CCC1C2CC[C@]2(C)/C(=N\NC(N)=S)CCC12 (stereo not given in full),15,13,2,94*,1,40
O=C(NCC1CCCCC1)C1(CC2CC(c3ccc(Cl)cc3)=NO2)CCNCC1 (stereo not given),-43,-149,-21,-7,97*,19
CN(C)C(=O)C(CCN1CCC(O)(c2ccc(Cl)cc2)CC1)(c1ccccc1)c1ccccc1,-12,-23,-4,-22,2,21
Cc1ccc(Cn2c(=N)n(CC(=O)c3ccc([N+](=O)[O-])cc3)c3ccccc32)cc1,9,8,-61*,-5,102*,36
COc1c(Cl)cc(Cl)cc1C(=O)Nc1ccc(C(=O)O)cc1,-5,10,5,22,5,-1
N#C/C(=C/c1cn(-c2ccccc2)nc1-c1cccc(S(=O)(=O)N2CCOCC2)c1)C(=O)NCc1ccco1,-11,9,-57*,-44,9,51*
Cc1ccc(N2C(=S)NC3c4ccccc4OC2(C)C3C(=O)N(C)C)cc1 (stereo not given),-21,16,-10,10,4,2
O=C(CNC(=O)c1cccs1)OCc1ccc(Br)cc1,0,1,-10,0,-6,6
COc1ccc(N/C=C/C(=O)c2sc(-c3ccccc3)nc2C)cc1,-25,-57,-4,-4,-26,9
CC(C)Sc1nc(SCC(=O)NCc2ccco2)c2c3c(sc2n1)COC(C)(C)C3,79*,-88,2,79*,-63,-2
